Test results from PubChem BioAssay AID687014 (The Scripps Research Institute Molecular Screening Center, 2013).
About 6,800 (1.8%) of roughly 370,000 compounds were called active. The full list was thinned out, with actives kept by preference. Unmarked numbers belong to inactive results.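 Rule for the calls: active = activation above a cutoff set at the mean of all screened compounds plus 3 SD (cut at about 10% in these data); inactive = the rest.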

tested on: Nuclear hormone receptor DAF-12 (Heterodera glycines), GAL4 fusion; assay: hgDAF-12 GAL4 fusion reporter activation – cell-based, luminescence, HEK293, UAS-luciferase, primary screen (AID 687014); conditions: HEK293 GAL4-hgDAF12 UAS-luciferase reporter, agonist luminescence; at 6.8 µM; stronger effect = higher value; normalized to butyrate control;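 note: 0% = DMSO wells and 100% = sodium butyrate wells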

| SMILES | activation |
| --- | --- |
| Cc1ccc(N2C(=O)c3ccccc3C2(O)c2ncc[nH]2)cc1 (stereo not given) | 0.14% |
| CCN1CCC(=NNC(=O)c2ccc(C)c([N+](=O)[O-])c2)CC1 | -0.03% |
| Cc1ccc(SCCSc2ncccn2)cc1 | 17.8% (active) |
| C/C(=N\NC(=O)c1ccccc1F)c1ccccn1 | 10.8% (active) |
| Nc1nc2cc(Cl)ccc2n1N | 0.42% |
| O=C(CCc1nnc(CCCCc2ccccc2)o1)NC(c1cccnc1)C(F)(F)F (stereo not given) | 1.64% |
| Cc1ccc(C(=O)Nc2ccc3c(c2)OCCO3)cc1S(=O)(=O)N1CCOCC1 | 11% (active) |
| Cc1ccc(S(=O)(=O)N(C)C)cc1NC(=O)COC(=O)C1COc2ccccc2O1 (stereo not given) | 1.41% |
| O=C(O)C1C2C=CC(O2)C1C(=O)Nc1ccccn1 (stereo not given) | 0.96% |
| CCC(NC(=O)C1C2C=CC3(CN(Cc4ccccc4)C(=O)C13)O2)c1ccccc1 (stereo not given) | -3.86% |
| CC(C)C(=O)Nc1oc(-c2ccccc2)cc1C#N | -0.28% |
| C[C@@H](CN1C2=NC[C@@H](Cc3ccccc3)N2C[C@H]1Cc1ccc(O)cc1)NC(=O)CCC1CCCCC1 | 1.3% |
| COc1ccc(-c2cc(-c3nnc(SCc4ccc([N+](=O)[O-])cc4)n3N)[nH]n2)cc1 | 3.72% |
| Fc1cccc(Cl)c1CSc1ccc(-c2ccco2)nn1 | 10.6% (active) |
| CC(=O)Nc1ccc(-c2nc3ccccc3o2)cc1 | 14.1% (active) |
| Cc1ccccc1NC(=O)COC(=O)c1ccc(Sc2ncn[nH]2)c([N+](=O)[O-])c1 | 1.49% |
| Cn1c(=NC(=O)C2CC2)sc2cc(F)cc(F)c21 | 14% (active) |
| COc1ccccc1C(=O)NC1CCCCN(C(C)C)C1=O (stereo not given) | 2.92% |
| CC(NC(=O)c1ccco1)C(=O)Nc1nc(-c2ccccn2)cs1 (stereo not given) | 1.66% |
| Cc1cccc(C(=O)Nc2c(-c3ccc(F)cc3)nc3ncccn23)c1 | -2.47% |
| O=C1Nc2ccccc2C1=NN=Cc1ccco1 | 0.84% |
| Cc1occc1C(=O)Nc1cccc(Cn2cccn2)c1 | 0.48% |
| CN(C(=O)c1cc2c(=O)n3ccccc3nc2s1)C1CCCCC1 | 13% (active) |

| SMILES | activation |
| --- | --- |
| O=c1oc(-c2ccccc2NS(=O)(=O)c2ccc(Cl)cc2)nc2ccccc12 | 0.61% |
| COC(=O)[C@@]12CCCCC3=C1N(CCC3)C(=O)[C@H]2CC(=O)NCc1cccc2ccccc12 | -3.73% |
| COC(=O)[C@H](Cc1ccccc1)NC(=O)Nc1ccc(S(N)(=O)=O)cc1 | -0.11% |
| COc1ccc2cc(C(=O)C3CCCN(C(=O)c4sc(C)nc4C)C3)ccc2c1 (stereo not given) | -1.02% |
| C/C(=N\NC(=O)C(N)=O)c1ccc2c(c1)OCCO2 | 4.44% |
| CC(Sc1nnc(Cc2ccc([N+](=O)[O-])cc2)o1)C(N)=O (stereo not given) | -0.65% |
| O=C(Cc1ccc(Cl)cc1)NC(=S)Nc1ccccc1O | 3.46% |
| Clc1ccc(-c2cc(-c3ccccn3)on2)c(Cl)c1 | 11.2% (active) |
| CCCNC(=O)c1cc2c(c(-c3cccc(-c4ccc(C#N)cc4)c3)n1)[C@@H](CCO)N(C(=O)CC)C2 | -0.02% |
| CN[C@H]1C[C@H]2c3[nH]c4c(-c5ccccc5)cccc4c3CCN2C(=O)[C@H]1[C@H](C)O | -0.57% |
| N#Cc1ccc(C2N=C(c3ccccc3)NO2)cc1 (stereo not given) | 9.37% |
| CC(=O)c1cc(-c2ccc3ccccc3c2)c(=O)n2c1CCC2 | 0.58% |
| Cc1ccc(C)c(NC(=O)CCC(=O)N/N=C2/CC(=O)CC(C)(C)C2)c1 | -0.63% |
| C/C(=N\NC(=O)c1ccoc1C)c1ccccc1O | 11.5% (active) |
| COc1ccc(-c2cc3n(n2)CCc2nc4ccccc4n2-3)cc1 | 1.57% |
| COc1cccc(N(C(=O)C2COc3ccccc3O2)C(C(=O)NC2CCCCC2)c2ccc(O)cc2)c1 (stereo not given) | 0.49% |
| Clc1ccc2nc(CSc3ccccc3)cn2c1 | 15.8% (active) |
| CC(C)(C)c1csc(NC2=NS(=O)(=O)c3ccccc32)n1 | 19.4% (active) |
| CCC(=O)OCCCN1C(=O)CCC12CCC(c1ccccc1)CC2 (stereo not given) | -0.73% |
| COc1ccc(/C(N)=N/OC(=O)Cc2ccccc2)cc1 | 11.7% (active) |
| CCC[C@H]1C(=O)CC[C@@]23CCCN2C(=O)CCC[C@@H]13 | 1.6% |
| Nc1cccc2c1C(=O)N(Cc1nnc(-c3ccccc3Br)o1)C2=O | -2.29% |
| Cc1ccc(NC(=O)c2cc(C)nn2-c2ccccc2)c(C)c1 | -1.76% |

| SMILES | activation |
| --- | --- |
| Fc1ccc2nc(Nc3nc4c(s3)CCCC4)sc2c1 | 12.8% (active) |
| CN1CCCc2nc(-c3ccccc3)ccc21 | 7.25% |
| CCCCNC(=O)C[C@H]1C[C@@]2(C(=O)OC)C(=C[C@H](COCc3ccccc3)O[C@@H]2C)N(Cc2ccc(Cl)cc2Cl)C1=O | 0.35% |
| CS(=O)(=O)N(CC(=O)N/N=C/c1ccccn1)c1ccc(Oc2ccccc2)cc1 | 2.64% |
| COC(=O)[C@]12C[C@H](CC(=O)NCCCCc3ccccc3)C(=O)N(Cc3ccc4c(c3)OCO4)C1=C[C@H](C(C)(C)C)O[C@@H]2C | 0.98% |
| COC(=O)[C@]12C[C@H](CC(=O)NCc3ccccc3)C(=O)N(CCC3=CCCCC3)C1=C[C@H](C(C)(C)C)O[C@@H]2C | -0.89% |
| COC(=O)[C@]12C[C@H](CC(=O)N3CCN(C(=O)C4CC4)CC3)C(=O)N(Cc3ccc4c(c3)OCO4)C1=C[C@H](C(C)(C)C)O[C@@H]2C | 0.51% |
| COC(=O)[C@]12C[C@H](CC(=O)N3CCOCC3)C(=O)N(Cc3ccc(Cl)cc3Cl)C1=C[C@H](COCc1ccccc1)O[C@@H]2C | -2.38% |
| COc1ccc(-c2ccccc2C2Cc3nnccc3CN2C(=O)Nc2ccccc2)cc1 (stereo not given) | -0.36% |
| CN(Cc1ccccc1)C(=O)COC(=O)/C=C/c1ccc2c(c1)OCO2 | -1.56% |
| CCS(=O)(=O)c1ccc(-c2cccc(NC(=O)c3ccc(Br)o3)c2)nn1 | 3.52% |
| O=C(O)C1CC=CCC1C(=O)NCCc1ccccc1 (stereo not given) | -1.34% |
| N/C(=N\OC(=O)CC1CCCCC1)c1ccccc1 | 0.73% |
| COc1ccc(/C=N/Nc2ccccc2C(=O)O)cc1 | 12.8% (active) |
| COc1cccc(NC(=O)N(C)C[C@@H]2OCc3cn(nn3)CCCC(=O)N([C@@H](C)CO)C[C@H]2C)c1 | -1.94% |
| CC(=NNC(=S)N1CCCCCC1)c1ccccn1 | 2.43% |
| Cc1ccc(C(=O)C(=S)N2CCOCC2)cc1 | 3.06% |
| CCOC(=O)c1cc2c(nc1NC(=S)Nc1ccccc1)CC(C)(CC)OC2 (stereo not given) | -0.06% |
| CCCCCCCCN1C(=O)[C@@H](CC(=O)NCc2ccccc2)C[C@@]2(C(=O)OC)C1=C[C@H](C(C)(C)C)O[C@@H]2C | -1.53% |
| COC(=O)c1ccc(/C=C/c2c(-c3ccc(OC)cc3)sc3ccccc23)cc1 | 0.64% |
| Cc1cnc(NC(=O)c2ccc(Cl)nc2)s1 | 12.4% (active) |
| Cc1ccc(Cn2cc(COC(=O)N(C)Cc3ccccc3)nn2)cc1 | 0.1% |
| CC(=O)N1Cc2cc(C(=O)NCc3cccc(F)c3)nc(-c3cccc(C4=CCCC4)c3)c2[C@H]1CCO | -1.83% |

| SMILES | activation |
| --- | --- |
| O=C(Nc1ccccc1C(=O)NCCCn1ccnc1)c1ccc(Cl)cc1Cl | -1.62% |
| Cc1sc2nc(SCC(=O)c3ccc(O)c(O)c3)n(Cc3ccco3)c(=O)c2c1C | -0.58% |
| Fc1ccc2cnc(-c3ccccc3)cc2c1 | 15.4% (active) |
| Cc1sc2ncnc(N3CCC(C(=O)Nc4ccc(F)cc4Cl)CC3)c2c1C | -1.36% |
| O=C(CCCCCn1c(=O)[nH]c2ccccc2c1=O)NCCc1c[nH]c2ccccc12 | -0.27% |
| CCOc1ccc(NC(=O)c2ccc(NC(=O)C3CCCO3)cc2)cc1 (stereo not given) | -1.61% |
| O=C(NCC1CCCO1)c1cc2c(s1)CCCC2 (stereo not given) | 7.29% |
| CCc1ccc(NC2Nc3cc(C)nn3S2)cc1 (stereo not given) | 19.2% (active) |
| CCNC(=O)C1(C)CCN(C(=O)c2ccccc2)C1 (stereo not given) | 2.75% |
| CC1(C)N=C(N)NC(Nc2ccc(Cl)cc2)=N1 | -2.03% |
| COc1ccc(C(=O)N2CCCN(C)CC2)c(OC)c1 | -2.22% |
| COc1cccc2cc(/C(C)=N/NC(=O)c3ccco3)oc12 | 4.73% |
| Clc1ccc(Nc2ccc3ccccc3n2)cc1 | 19.3% (active) |
| CC(NS(=O)(=O)c1ccc(Cl)cc1)C(=O)Nc1ccc2c(c1)OCCO2 (stereo not given) | 1.96% |
| Cc1ccc(-c2nc3ccccc3[nH]2)cc1N | 12.8% (active) |
| CC[C@@H](CCC(=O)N(c1ccccc1)c1ccccc1)C1CC1 | 0.58% |
| Cc1ccc(NC(=O)CC2C(=O)N(Cc3ccccc3)C(=S)N2NC(=O)c2cccc(F)c2)c(C)c1 (stereo not given) | -3.58% |
| CC(=O)Nc1ccc(NC(=S)NC(=O)c2ccc([N+](=O)[O-])c(C)c2)cc1 | -2.56% |
| NC(=O)C1(Nc2ccc(-c3ccccc3)cc2)CCCC1 | 0.26% |
| O=S1(=O)c2c(cccc2N2CCSCC2)Oc2ccccc2CN1Cc1cn(Cc2ccc(F)cc2)nn1 | -4.41% |
| Cc1cccc(CN2CCC(n3nccc3NC(=O)c3ccccc3C)CC2)n1 | -0.95% |
